The campaign covered roughly 5,500 compounds. About 2,000 (36%) were called active. Another 18% or so got no clear call; they are omitted. No stated cut-off is given here; in the data, active means normalized growth mostly below about 0.91 (no sharp cut-off); inconclusive means no clear call, values can overlap the other calls; inactive means mostly above about 0.92. The list shows a part of the results.
Assay: chemical genetic growth profiling, strain panel (AID 1159580);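 further: tested at 20 µM; growth read once vehicle control cultures reached saturation at 30 °C; 1 = growth at the plate median or of vehicle wells; lower values mean less growth of the strain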
Settings: growth OD

Measured: normalized growth

CC1Cc2ccccc2N1NC(=O)c1ccc(Cl)c(S(N)(=O)=O)c1 (centres undefined)
inactive: S. cerevisiae deletion strains, locus YJR043C, strain POL32, active compounds read low 1.02 | S. cerevisiae deletion strains, locus YJR066W, strain TOR1, active compounds read low 0.94 | S. cerevisiae deletion strains, locus YJR075W, strain HOC1, active compounds read low 1.01 | S. cerevisiae deletion strains, locus YKL009W, strain mrt4, active compounds read low 1.01 | S. cerevisiae deletion strains, locus YKL068W, active compounds read low 0.994 | S. cerevisiae deletion strains, locus YKL085W, strain MDH1 (second series), active compounds read low 0.988 | S. cerevisiae deletion strains, locus YKL085W, strain MDH1, active compounds read low 0.988 | S. cerevisiae deletion strains, locus YKL160W, strain elf1, active compounds read low 0.991 | S. cerevisiae deletion strains, locus YKR001C, strain vps1, active compounds read low 1.01 | S. cerevisiae deletion strains, locus YKR026C, strain gcn3, active compounds read low 0.997 | S. cerevisiae deletion strains, locus YKR091W, strain srl3, active compounds read low 0.997 | S. cerevisiae deletion strains, locus YLL001W, strain dnm1, active compounds read low 0.994 | S. cerevisiae deletion strains, locus YLL026W, active compounds read low 0.999 | S. cerevisiae deletion strains, locus YLL041C, strain sdh2, active compounds read low 0.998 | S. cerevisiae deletion strains, locus YLR027C, strain aat2, active compounds read low 1 | S. cerevisiae deletion strains, locus YLR039C, strain RIC1, active compounds read low 1.03 | S. cerevisiae deletion strains, locus YLR058C, strain SHM2, active compounds read low 1.01 | S. cerevisiae deletion strains, locus YLR102C, strain apc9, active compounds read low 0.989 | S. cerevisiae deletion strains, locus YLR113W, strain HOG1, active compounds read low 1 | S. cerevisiae deletion strains, locus YLR221C, strain rsa3, active compounds read low 0.989 | S. cerevisiae deletion strains, locus YLR258W, strain gsy2, active compounds read low 1.01 | S. cerevisiae deletion strains, locus YLR262C, strain YPT6 (second series), active compounds read low 0.996 | S. cerevisiae deletion strains, locus YLR262C, strain YPT6, active compounds read low 1.04 | S. cerevisiae deletion strains, locus YLR268W, strain sec22, active compounds read low 1.03 | S. cerevisiae deletion strains, locus YLR320W, strain mms22, active compounds read low 1 | S. cerevisiae deletion strains, locus YLR330W, strain CHS5, active compounds read low 1.01 | S. cerevisiae deletion strains, locus YLR342W, strain FKS1 (second series), active compounds read low 1.01 | S. cerevisiae deletion strains, locus YLR342W, strain FKS1, active compounds read low 0.999 | S. cerevisiae deletion strains, locus YLR357W, strain rsc2, active compounds read low 1.03 | S. cerevisiae deletion strains, locus YLR370C, strain arc18, active compounds read low 1.01 | S. cerevisiae deletion strains, locus YLR371W, strain rom2, active compounds read low 0.99 | S. cerevisiae deletion strains, locus YLR384C, strain iki3, active compounds read low 1.01 | S. cerevisiae deletion strains, locus YLR418C, strain cdc73, active compounds read low 0.989 | S. cerevisiae deletion strains, locus YML016C, strain PPZ1, active compounds read low 1.01 | S. cerevisiae deletion strains, locus YML032C, strain rad52, active compounds read low 0.994 | S. cerevisiae deletion strains, locus YML120C, strain ndi1, active compounds read low 0.987 | S. cerevisiae deletion strains, locus YML124C, strain tub3, active compounds read low 0.999 | S. cerevisiae deletion strains, locus YMR058W, strain fet3, active compounds read low 1.01 | S. cerevisiae deletion strains, locus YMR078C, strain ctf18, active compounds read low 0.994 | S. cerevisiae deletion strains, locus YMR125W, strain sto1, active compounds read low 1.01 | S. cerevisiae deletion strains, locus YMR129W, active compounds read low 1.01 | S. cerevisiae deletion strains, locus YMR205C, strain PFK2, active compounds read low 0.985 | S. cerevisiae deletion strains, locus YMR223W, strain ubp8, active compounds read low 0.977 | S. cerevisiae deletion strains, locus YMR231W, strain pep5, active compounds read low 1 | S. cerevisiae deletion strains, locus YMR263W, strain SAP30, active compounds read low 1.02 | S. cerevisiae deletion strains, locus YMR307W, strain GAS1, active compounds read low 1.04 | S. cerevisiae deletion strains, locus YNL067W, strain RPL9B, active compounds read low 1.01 | S. cerevisiae deletion strains, locus YNL071W, strain lat1, active compounds read low 1.01 | S. cerevisiae deletion strains, locus YNL183C, strain NPR1, active compounds read low 0.958 | S. cerevisiae deletion strains, locus YNL209W, strain ssb2, active compounds read low 1 | S. cerevisiae deletion strains, locus YNL233W, strain BNI4, active compounds read low 1.01 | S. cerevisiae deletion strains, locus YNL248C, strain rpa49, active compounds read low 0.989 | S. cerevisiae deletion strains, locus YNL250W, strain rad50, active compounds read low 0.984 | S. cerevisiae deletion strains, locus YNL271C, strain bni1, active compounds read low 0.995 | S. cerevisiae deletion strains, locus YNL298W, strain CLA4, active compounds read low 0.995 | S. cerevisiae deletion strains, locus YNL307C, strain MCK1, active compounds read low 0.996 | S. cerevisiae deletion strains, locus YNL322C, strain KRE1 (second series), active compounds read low 0.997 | S. cerevisiae deletion strains, locus YNR049C, strain mso1, active compounds read low 1 | S. cerevisiae deletion strains, locus YNR052C, strain pop2, active compounds read low 0.991 | S. cerevisiae deletion strains, locus YOL006C, strain TOP1, active compounds read low 1.01 | S. cerevisiae deletion strains, locus YOL012C, strain htz1 0.983 | S. cerevisiae deletion strains, locus YOL147C, strain pex11, active compounds read low 1 | S. cerevisiae deletion strains, locus YOR001W, strain rrp6, active compounds read low 0.975 | S. cerevisiae deletion strains, locus YOR061W, strain CKA2, active compounds read low 1.02 | S. cerevisiae deletion strains, locus YOR069W, strain VPS5, active compounds read low 1.01 | S. cerevisiae deletion strains, locus YOR070C, strain gyp1, active compounds read low 1 | S. cerevisiae deletion strains, locus YOR080W, strain dia2, active compounds read low 1 | S. cerevisiae deletion strains, locus YOR083W, strain WHI5, active compounds read low 0.983 | S. cerevisiae deletion strains, locus YOR106W, strain vam3, active compounds read low 0.981 | S. cerevisiae deletion strains, locus YOR136W, strain idh2, active compounds read low 0.992 | S. cerevisiae deletion strains, locus YOR144C, strain elg1, active compounds read low 0.998 | S. cerevisiae deletion strains, locus YOR184W, strain ser1, active compounds read low 0.982 | S. cerevisiae deletion strains, locus YOR231W, strain MKK1, active compounds read low 0.971 | S. cerevisiae deletion strains, locus YOR265W, strain rbl2, active compounds read low 1.02 | S. cerevisiae deletion strains, locus YOR270C, strain vph1, active compounds read low 0.997 | S. cerevisiae deletion strains, locus YOR290C, strain snf2, active compounds read low 0.952 | S. cerevisiae deletion strains, locus YOR316C, strain cot1, active compounds read low 0.994 | S. cerevisiae deletion strains, locus YPL051W, strain arl3, active compounds read low 0.993 | S. cerevisiae deletion strains, locus YPL055C, strain LGE1, active compounds read low 1 | S. cerevisiae deletion strains, locus YPL078C, strain atp4, active compounds read low 0.984 | S. cerevisiae deletion strains, locus YPL106C, strain sse1, active compounds read low 0.994 | S. cerevisiae deletion strains, locus YPL240C, strain hsp82, active compounds read low 1.01 | S. cerevisiae deletion strains, locus YPL256C, strain CLN2, active compounds read low 0.998 | S. cerevisiae deletion strains, locus YPR119W, strain clb2, active compounds read low 0.991 | S. cerevisiae deletion strains, locus YPR141C, strain kar3, active compounds read low 0.998 | S. cerevisiae deletion strains, locus YPR163C, strain tif3, active compounds read low 1 | S. cerevisiae deletion strains, locus YPR167C, strain met16, active compounds read low 0.997 | S. cerevisiae deletion strains, strain wtn01, active compounds read low 1.02 | S. cerevisiae strains, strain wild type, active compounds read low 1.01
